Screening data: PubChem BioAssay, National Center for Advancing Translational Sciences (NCATS)
JMJD2A Tudor inh – inhibitors of human JMJD2A Tudor domain. O75164. AlphaScreen JMJD2A-Tudor / H3K4me3 peptide binding. Potency, µM (series often up to 114 µM), for inactives: top-dose activity change, negative = inhibition, actives largely listed as inhibitors. 4.4% of 390,000 active; note: potency is the fitted concentration of half-maximal effect; % is set by controls: 0 for no effect and ±100 for the full control effect; nearly all actives have a fitted effect of over 50% in size
PLK1 PBD inh – PLK1 (human) polo-box domain binding inhibition; AID 720504; Potency, µM, for the others: max response, negative = inhibition, usual class: inhibitors; 2.8% of 360,000 active; Plk1 PBD binding of FITC phosphopeptide, fluorescence polarization; P53350; note: potency is the fitted concentration of half-maximal effect; series mostly up to about 57 µM; % is set by controls: 0 for no effect and ±100 for the full control effect; nearly all actives have a fitted effect of over 65% in size
KAT2A inh – blocks human GCN5L2 histone acetyltransferase. GCN5L2 HAT assay, ThioGlo1 CoA-SH fluorescence. 0.21% of 390,000 active. Potency, µM (titrated, usually from 58.9 µM), without a hit: top-dose activity change, negative = inhibition, hits mostly inhibitors. AID 504327; note: potency is the fitted concentration of half-maximal effect; % is set by controls: 0 for no effect and ±100 for the full control effect
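Enzyme at 20nM final was mixed with library compounds for 15 min at room temperature. Peptide H3(1-25) at 75uM, acetyl-CoA at 70uM and ThioGlo1 at 50uM were then added. Plates were read immediately and after 20 min (Ex340nm/Em540nm).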
HP1b chromo inh – HP1-beta chromodomain-methylated histone interaction inhibition; Potency, µM (doses to about 114 µM), inactives show top-dose activity change, negative = inhibition, most hits filed as inhibitors; P83916; 0.56% of 390,000 active; AlphaScreen HP1-beta / biotin-H3K9me3 peptide binding; note: potency is the fitted concentration of half-maximal effect; nearly all actives have a fitted effect of over 70% in size
Target sequence (P83916 whole entry, looked up): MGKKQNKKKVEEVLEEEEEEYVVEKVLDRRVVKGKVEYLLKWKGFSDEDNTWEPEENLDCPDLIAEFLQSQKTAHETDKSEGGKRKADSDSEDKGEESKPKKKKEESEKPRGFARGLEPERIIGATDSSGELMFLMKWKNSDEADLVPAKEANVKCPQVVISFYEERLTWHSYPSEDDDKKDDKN
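AlphaScreen: HP1-beta (50 nM) preformed 30 min with biotin-H3(1-18)K9me3 peptide (50 nM) in PBS pH 7.4, 0.01% Tween-20. Compound added for 30 min at RT, then streptavidin donor/nickel chelate acceptor beads (10 ug/mL) for 30 min.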
PI5P4Ka inh – PI5P4K alpha (human) kinase inhibition; P48426; PI5P4Kalpha enzyme, ADP-Glo luminescence, 60 min; hits give low values; max response, %; 1.2% of 330,000 active; active = max response of -50% or lower; inconclusive = between -30% and -50%; inactive = -30% or higher; note: value at the top dose of about 77 µM; % is set by controls: 0 for no effect and ±100 for the full control effect
Target sequence (P48426 whole entry, looked up): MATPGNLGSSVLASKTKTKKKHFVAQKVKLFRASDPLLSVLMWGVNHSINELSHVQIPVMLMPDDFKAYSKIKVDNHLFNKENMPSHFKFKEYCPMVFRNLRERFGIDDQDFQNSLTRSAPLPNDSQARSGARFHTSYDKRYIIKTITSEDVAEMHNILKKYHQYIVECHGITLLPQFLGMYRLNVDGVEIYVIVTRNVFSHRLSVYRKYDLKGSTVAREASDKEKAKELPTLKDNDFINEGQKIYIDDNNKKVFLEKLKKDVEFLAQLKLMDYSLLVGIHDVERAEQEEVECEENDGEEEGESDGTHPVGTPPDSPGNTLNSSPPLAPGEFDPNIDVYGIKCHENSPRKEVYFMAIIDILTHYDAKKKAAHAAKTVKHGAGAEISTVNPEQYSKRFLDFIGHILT
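Quantitative HTS of the MLSMR library against PI5P4Kalpha with substrate. ATP added last at 5 microM final; room temperature, 60 minutes. Remaining ATP depleted, ADP converted and read as luminescence.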
BAZ2B inh – blocks human BAZ2B; AlphaScreen BAZ2B-H3K14Ac peptide displacement; Potency, µM (titrated, usually from 114 µM), for the others: at the top dose activity change, negative = inhibition, usual class: inhibitors; 4.4% of 360,000 active; note: potency is the fitted concentration of half-maximal effect; % is set by controls: 0 for no effect and ±100 for the full control effect; nearly all actives have a fitted effect of over 60% in size
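Inhibition is scored as reduced AlphaScreen emission. The BAZ2B/b-H3(5-23)K14Ac complex (50 nM each) in PBS pH 7.4, 0.01% Tween-20 meets compound (up to 110 uM) for 30 min at RT before bead addition.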
Active calls of the source: *; ? = inconclusive; . = no result given; [ ] = another dose, or the depositor's remark. Only some compounds are listed: those with a hit (about 7% of all), similar ones and a draw of the others. Unless noted, calls come from the whole dose curve; as a rule, active = well fitted curve in the direction sought with a large enough effect; inconclusive = small, poorly fitted or top-dose-only effect, or another doubt; inactive = no such curve, though single readings can be large; an effect the other way counts as inactive or inconclusive.

SMILES	JMJD2A Tudor inh	PLK1 PBD inh	KAT2A inh	HP1b chromo inh	PI5P4Ka inh	BAZ2B inh
COc1ccc(O)c(C(c2c(C)[nH][nH]c2=O)c2c(C)[nH][nH]c2=O)c1	2%[11.4 µM]	7.5µM*	?	21%	-8	-9%
CCC(=O)c1cn(CC(=O)Nc2cccc(OC)c2)c2ccccc12	-3%	-3%	-4%	27%	-2	8%
COc1cc(C(=O)N/N=C/c2ccc(OC(=O)c3ccccc3)c(OC)c2)ccc1O	-10%	-13%	-9%	4%	0	-19%
CCOC(=O)c1c(C)oc2nc(C)nc(NCC3CCN(Cc4ccc(C)cc4)CC3)c12	-21%	.	0%	15%	.	1%[57.1 µM]
Brc1ccccc1C1=Nn2c(nnc2-c2ccco2)SC1	-21%	-20%	-7%	26%	-23	-19%
CC(=O)c1ccc(OCc2cn(CC(=O)c3ccc(O)cc3)nn2)c(C)c1	.	-6%	.	.	-4	.
COc1cc(NC(=O)c2cccc(Cl)c2)c(OC)cc1NC(=O)CN1CCOCC1	?	-4%	-4%	15%	7	?
COc1ccc(Cc2nnc(NC(=O)c3c(-c4ccccc4)noc3C)s2)cc1	-26%	-16%	-20%	30%	10	?
Cc1ccc(CNC(=O)CN2CCCC(C)C2)cc1 (stereo not drawn)	-4%	-4%	-3%	20%	1	35%
Cc1cc(NC(=O)C(=O)NCc2cccc(Cl)c2)no1	7%	-3%	-6%	17%	0	4%
Cc1ccc(N/N=C/c2c(C)c(C#N)c(=O)n(C)c2O)cc1C	11µM*	24µM*	-14%	-20%	-54*	56µM*
O=S(=O)(NCCCN1CCOCC1)c1ccc(Cl)s1	-21%[11.4 µM]	8.4µM*	-8%	4%	-26	-34%
CCn1c(=O)c2sccc2n2c(CCCC(=O)Nc3ccc(OC)c(OC)c3)nnc12	5%	.	-5%	41%	.	-2%
Cc1cc(NC(=O)CN2CCCCC2)no1	?	-7%	-20%	?	-19	56µM*
O=C1[C@@H]2C(Cc3ccc(O)cc3)NC3(C(=O)Nc4ccc(F)cc43)[C@@H]2C(=O)N1c1ccccc1 (stereo partly drawn)	79µM*	-17%	-1%	-17%	-6	-37%
Cc1ccc(S(=O)(=O)NCCc2cn3c(C)csc3n2)cc1	0%	.	-3%	24%[57 µM]	.	6%
COc1ccc(OC)c(NC(=O)c2cnn(-c3ccc(C)cc3)c2C2CCNCC2)c1	79µM*	.	17%	-3%	.	?
[O-]/C(=C(\C(=S)Nc1ccc(SC(F)F)cc1)[n+]1cccc(CO)c1)c1ccc(Cl)s1	?	?	-5%	-13%	-5	32µM*
COc1ccc(C(=O)Nc2ccc(S(=O)(=O)N3CCCCC3)cc2)cc1OC	79µM*	?	-4%	?	-4	-10%
COc1cc(C(=O)NNC(=O)c2cc(-c3ccccc3)n[nH]2)cc(OC)c1C	-10%	-10%	-15%	15%[57 µM]	?	13%
C#CCOCCOCCOCCNc1nc(N2CCN(C(=O)C([C@@H](C)CC)n3cc(C(N)Cc4ccc(O)cc4)nn3)CC2)nc(N2CCN(C(=O)[C@H](CCC(=O)O)n3cc(C(N)Cc4ccc(O)cc4)nn3)CC2)n1 (stereo partly drawn)	50µM*	-20%	4%	31%	9	56µM*
COc1cc(C(C)=O)ccc1OCC(O)CNCC1(N2CCCCC2)CCCCC1 (stereo not drawn)	3.2µM*	-6%	-4%	?	-1	50µM*
COc1ccc(-c2c[n+]3c(n2-c2ccc(C)cc2)CCCCC3)cc1	1%	2%	-3%	46%	-3	1%
Cc1nonc1NC(=O)CSc1nnc(-c2ccoc2C)n1CC(C)C	-6%	-3%	6%	45%	1	-29%
CCN1CCN(c2oc(COc3ccc(-c4ccccc4)cc3)nc2C#N)CC1	?	-9%	-11%	-60%	6	32µM*
SMILES	JMJD2A Tudor inh	PLK1 PBD inh	KAT2A inh	HP1b chromo inh	PI5P4Ka inh	BAZ2B inh
CN(C(=O)c1ccc(S(=O)(=O)N(C)C)cc1)c1ccc2ccccc2c1	-14%	-9%	-1%	18%	-3	?
O=C(CS(=O)(=O)c1cccc2nsnc12)N1CCN(c2ccc(F)cc2)CC1	-12%	.	-7%	25%[57 µM]	.	0%
Cc1oc2c(CN3CCCC(C)C3)c(O)ccc2c(=O)c1-c1ccccc1 (stereo not drawn)	7%	3%	-6%	10%	1	-2%
CCc1nnc(NS(=O)(=O)c2ccc(NC(=S)NC(=O)/C=C/c3ccc(F)cc3)cc2)s1	56µM*	17µM*	2%	?	?	50µM*
Cc1ccc(S(=O)(=O)/N=C(/NC(=S)Nc2ccccc2)c2ccccc2)cc1	-13%	?	0%	-10%	3	6%
O=C(C1CC1)N1CCN(c2ccc(O)cc2)CC1	79µM*	-4%	-5%	?	-15	-2%
O=C(NCCCN1CCN(c2ccc(F)cc2)CC1)Nc1ccccc1Cl	-20%	.	20%	6%	.	?
C[C@H](NC(=O)c1nc[nH]c1C(=O)NCCCCCN)C(=O)OCc1ccccc1	45µM*	-2%	0%	26%	1	50µM*
COc1ccc(F)c(CN2CCC(N3CCC(C(=O)N4CCOCC4)CC3)CC2)c1	-7%	-5%	-3%	32%	-2	-14%
CCCCN(CCCC)CC(O)COc1ccc(Br)cc1 (stereo not drawn)	1.4µM*	-8%	13%	?	-3	32µM*
O=C(CCC1CCCCC1)Nc1ccccc1-c1ccccc1	66%	-5%	3.2µM*	103%	-2	36%
O=C(NCc1n[nH]c(=S)n1-c1ccccc1Cl)c1ccc(S(=O)(=O)N2CCCCC2)cc1	-32%	5%	-7%	38%	8	4%
O=C(N/N=C/c1ccccn1)c1ccc(Br)o1	-28%	0%	11%	32%	9	71µM*
C=CCOc1ccc(CNn2cn[nH]c2=S)cc1	32µM*	-4%	-1%	25%	.	-2%
COc1ccccc1CNC(=O)CSc1ccc(-c2ccccn2)nn1	32µM*	-6%	-2%	23%	-2	8.9µM*
O=S(=O)(Nc1cccc2cccnc12)c1cccs1	79µM*	.	.	29%	.	.
CN(C)/C=C1\NC(=S)N(c2ccc(Cl)cc2)C1=O	45µM*	27µM*	-3%	?	-26	?
COc1ccc(NC(=O)CSc2ccc3c(c2)OCCO3)cc1	-9%	?	-5%	13%[57 µM]	-5	.
Cc1ccc(Cn2c(C(C)Nc3nc(-c4ccc(C)cc4)cs3)nc3cc(Cl)c(Cl)cc32)cc1 (stereo not drawn)	?	-21%	-12%	45µM*	1	40µM*
O=C(/C=C/c1ccc(-c2ccccc2[N+](=O)[O-])o1)c1ccco1	18µM*	-19%	-14%	40µM*	-8	40µM*
Cc1cc(/C=C2\SC(=S)NC2=O)cc(C)c1O	-31%	20%	?	-6%	-76*	?
